Results: article PMC7862700, “An all-to-all approach to the identification of sequence-specific readers for epigenetic DNA modifications on cytosine”

Tests used:
Assay in all cases: DAPPL (digital affinity profiling via proximity ligation, sequencing); 10 mM Tris-HCl pH 7.5, 50 mM NaCl, 1 mM DTT, 4% glycerol, room temperature, 30 min; GST-TFs on glutathione beads, 16-mer random dsDNA library, 0.1% formaldehyde crosslink after washing; high values mean tight binding
[1] = target: T1, FLI1 (Homo sapiens, UniProt Q01543 1-452); settings: protein: recombinant; tags: N-terminal GST; dsDNA, one strand shown
T1 sequence: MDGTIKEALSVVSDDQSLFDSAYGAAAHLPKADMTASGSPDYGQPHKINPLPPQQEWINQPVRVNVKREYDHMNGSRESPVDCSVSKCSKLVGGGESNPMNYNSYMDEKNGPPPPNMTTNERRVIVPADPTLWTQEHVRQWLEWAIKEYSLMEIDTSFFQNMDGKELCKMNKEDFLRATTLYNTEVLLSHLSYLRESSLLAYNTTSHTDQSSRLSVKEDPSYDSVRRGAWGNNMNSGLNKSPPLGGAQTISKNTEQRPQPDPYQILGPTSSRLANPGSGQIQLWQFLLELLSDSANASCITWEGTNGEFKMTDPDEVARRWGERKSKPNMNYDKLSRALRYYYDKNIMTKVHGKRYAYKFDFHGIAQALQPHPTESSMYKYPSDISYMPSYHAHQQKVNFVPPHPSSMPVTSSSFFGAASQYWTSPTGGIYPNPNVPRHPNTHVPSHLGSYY
Procedure, shortened: (§1)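 Beads coated with glutathione captured GST-fused human transcription factors that had been expressed in yeast, and the factors were then given DNA barcodes and pooled with a tag-only sample. The pools were incubated with 200 nmole of a random double-stranded 16-mer DNA library in Tris/NaCl/DTT/glycerol buffer for 30 min at room temperature, washed, crosslinked with 0.1% formaldehyde and proximity-ligated with BsaI/T4 ligase at 37 °C for 1 h. PCR amplification and Illumina NextSeq500 sequencing came last. Binding signal is each hexamer's read frequency for a factor divided by its frequency for the tag-only sample.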

[2] = target: T2, ELK1 (Homo sapiens, UniProt P19419 1-428); settings: protein: recombinant; tags: N-terminal GST; dsDNA, one strand shown
T2 sequence: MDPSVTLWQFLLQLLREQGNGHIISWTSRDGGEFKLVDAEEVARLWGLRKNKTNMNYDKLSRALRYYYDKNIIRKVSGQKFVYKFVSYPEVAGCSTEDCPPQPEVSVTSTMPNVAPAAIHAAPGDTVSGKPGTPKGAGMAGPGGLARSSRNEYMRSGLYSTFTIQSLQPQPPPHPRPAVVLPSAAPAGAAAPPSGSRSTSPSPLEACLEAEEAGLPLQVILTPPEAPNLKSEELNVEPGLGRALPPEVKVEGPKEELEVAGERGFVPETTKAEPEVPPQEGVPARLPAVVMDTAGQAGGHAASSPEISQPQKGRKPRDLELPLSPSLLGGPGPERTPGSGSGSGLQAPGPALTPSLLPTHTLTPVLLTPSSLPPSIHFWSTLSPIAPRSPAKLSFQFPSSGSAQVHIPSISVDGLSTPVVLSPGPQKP
Procedure, shortened: as §1

[3] = target: T3, GABPA (Homo sapiens, UniProt Q06546 1-454); settings: protein: recombinant; tags: N-terminal GST; dsDNA, one strand shown
T3 sequence: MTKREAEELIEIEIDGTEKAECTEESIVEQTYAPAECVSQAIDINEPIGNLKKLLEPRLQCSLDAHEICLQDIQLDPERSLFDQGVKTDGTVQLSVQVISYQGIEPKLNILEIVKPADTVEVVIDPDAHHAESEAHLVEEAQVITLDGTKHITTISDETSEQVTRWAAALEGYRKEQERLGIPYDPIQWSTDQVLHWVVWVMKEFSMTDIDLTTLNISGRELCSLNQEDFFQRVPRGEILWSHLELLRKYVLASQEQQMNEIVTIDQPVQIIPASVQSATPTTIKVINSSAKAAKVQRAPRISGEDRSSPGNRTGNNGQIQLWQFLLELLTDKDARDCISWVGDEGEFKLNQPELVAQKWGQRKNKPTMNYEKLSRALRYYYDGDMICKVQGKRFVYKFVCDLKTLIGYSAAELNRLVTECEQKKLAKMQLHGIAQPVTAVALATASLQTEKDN
Procedure, shortened: as §1

[4] = target: T4, ERG (Homo sapiens, UniProt P11308 1-479); settings: protein: recombinant; tags: N-terminal GST; dsDNA, one strand shown
T4 sequence: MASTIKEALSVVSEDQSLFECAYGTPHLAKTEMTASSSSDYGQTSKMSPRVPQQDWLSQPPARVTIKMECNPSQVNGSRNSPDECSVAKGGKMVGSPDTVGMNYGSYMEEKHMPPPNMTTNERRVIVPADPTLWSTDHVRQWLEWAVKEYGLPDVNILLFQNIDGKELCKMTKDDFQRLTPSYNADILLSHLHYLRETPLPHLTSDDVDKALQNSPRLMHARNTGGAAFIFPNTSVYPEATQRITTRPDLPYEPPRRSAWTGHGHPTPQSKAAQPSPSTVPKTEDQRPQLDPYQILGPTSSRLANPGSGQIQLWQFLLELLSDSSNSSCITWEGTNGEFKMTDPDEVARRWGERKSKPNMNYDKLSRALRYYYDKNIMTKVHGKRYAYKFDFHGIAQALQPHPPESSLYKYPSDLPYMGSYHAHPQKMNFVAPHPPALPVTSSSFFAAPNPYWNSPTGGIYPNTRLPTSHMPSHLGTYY
Procedure, shortened: as §1

[5] = target: ELF1 (Homo sapiens, UniProt P32519 1-619); settings: protein: recombinant; tags: N-terminal GST; dsDNA, one strand shown
Procedure, shortened: as §1

[6] = target: T5, EHF (Homo sapiens, UniProt Q9NZC4 1-300); settings: protein: recombinant; tags: N-terminal GST; dsDNA, one strand shown
T5 sequence: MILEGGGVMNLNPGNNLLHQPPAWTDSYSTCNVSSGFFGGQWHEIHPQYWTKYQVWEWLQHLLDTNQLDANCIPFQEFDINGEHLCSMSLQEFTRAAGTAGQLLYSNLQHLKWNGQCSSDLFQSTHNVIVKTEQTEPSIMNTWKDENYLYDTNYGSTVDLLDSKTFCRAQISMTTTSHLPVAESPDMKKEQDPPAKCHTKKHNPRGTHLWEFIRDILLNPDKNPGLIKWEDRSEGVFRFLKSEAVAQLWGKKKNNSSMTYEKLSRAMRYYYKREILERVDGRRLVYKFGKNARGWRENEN
Procedure, shortened: as §1

[7] = target: SPI1 (Homo sapiens, UniProt P17947 1-270); settings: protein: recombinant; tags: N-terminal GST; dsDNA, one strand shown
Procedure, shortened: as §1

[8] = target: SPIB (Homo sapiens, UniProt Q01892 1-262); settings: protein: recombinant; tags: N-terminal GST; dsDNA, one strand shown
Procedure, shortened: as §1

[9] = target: T6, ELK3 (Homo sapiens, UniProt P41970 1-407); settings: protein: recombinant; tags: N-terminal GST; dsDNA, one strand shown
T6 sequence: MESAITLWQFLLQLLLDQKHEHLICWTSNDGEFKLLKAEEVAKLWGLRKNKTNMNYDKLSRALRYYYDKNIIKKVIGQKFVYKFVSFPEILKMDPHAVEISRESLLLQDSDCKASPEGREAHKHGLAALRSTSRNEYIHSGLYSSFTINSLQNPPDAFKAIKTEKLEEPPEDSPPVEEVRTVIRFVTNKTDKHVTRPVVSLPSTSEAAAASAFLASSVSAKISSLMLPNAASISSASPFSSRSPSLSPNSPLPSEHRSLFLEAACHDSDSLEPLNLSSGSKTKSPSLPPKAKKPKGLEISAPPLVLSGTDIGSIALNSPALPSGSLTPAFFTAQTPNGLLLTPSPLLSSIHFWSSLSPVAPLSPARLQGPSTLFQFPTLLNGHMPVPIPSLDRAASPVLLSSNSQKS
Procedure, shortened: as §1

[10] = target: T7, FEV (Homo sapiens, UniProt Q99581 1-238); settings: protein: recombinant; tags: N-terminal GST; dsDNA, one strand shown
T7 sequence: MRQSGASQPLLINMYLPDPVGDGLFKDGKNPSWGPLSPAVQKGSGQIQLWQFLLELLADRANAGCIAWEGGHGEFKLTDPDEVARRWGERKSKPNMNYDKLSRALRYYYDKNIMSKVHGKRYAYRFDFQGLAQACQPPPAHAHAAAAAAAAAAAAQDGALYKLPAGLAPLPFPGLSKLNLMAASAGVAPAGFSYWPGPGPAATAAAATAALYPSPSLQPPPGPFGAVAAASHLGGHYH
Procedure, shortened: as §1

[11] = target: ETV5 (Homo sapiens, UniProt P41161 1-510); settings: protein: recombinant; tags: N-terminal GST; dsDNA, one strand shown
Procedure, shortened: as §1

[12] = target: HSF1 (Homo sapiens, UniProt Q00613 1-529); settings: protein: recombinant; tags: N-terminal GST; chain copies: 3; dsDNA, one strand shown
Procedure, shortened: as §1

[13] = target: T8, SPIC (Homo sapiens, UniProt Q8N5J4 1-248); settings: protein: recombinant; tags: N-terminal GST; dsDNA, one strand shown
T8 sequence: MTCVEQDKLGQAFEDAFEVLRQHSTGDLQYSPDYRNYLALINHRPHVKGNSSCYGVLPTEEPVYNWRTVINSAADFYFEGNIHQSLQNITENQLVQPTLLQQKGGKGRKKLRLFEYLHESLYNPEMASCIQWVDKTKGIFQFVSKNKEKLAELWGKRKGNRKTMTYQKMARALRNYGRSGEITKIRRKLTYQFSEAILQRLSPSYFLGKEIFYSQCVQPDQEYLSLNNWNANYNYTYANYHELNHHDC
Procedure, shortened: as §1

[14] = target: ELF4 (Homo sapiens, UniProt Q99607 1-663); settings: protein: recombinant; tags: N-terminal GST; dsDNA, one strand shown
Procedure, shortened: as §1

[15] = target: T9, ELK4 (Homo sapiens, UniProt P28324-2 1-405); settings: protein: recombinant; tags: N-terminal GST; dsDNA, one strand shown
T9 sequence: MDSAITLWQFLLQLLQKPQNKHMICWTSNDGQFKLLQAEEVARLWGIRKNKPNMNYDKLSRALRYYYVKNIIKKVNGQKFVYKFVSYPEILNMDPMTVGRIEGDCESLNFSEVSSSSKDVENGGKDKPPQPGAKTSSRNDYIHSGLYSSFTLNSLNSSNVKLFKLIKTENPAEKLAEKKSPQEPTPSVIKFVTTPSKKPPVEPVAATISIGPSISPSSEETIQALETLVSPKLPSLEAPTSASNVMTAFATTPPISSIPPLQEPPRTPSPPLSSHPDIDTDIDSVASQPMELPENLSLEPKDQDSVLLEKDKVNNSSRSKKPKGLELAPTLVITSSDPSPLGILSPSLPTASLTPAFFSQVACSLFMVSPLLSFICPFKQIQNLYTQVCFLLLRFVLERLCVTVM
Procedure, shortened: as §1

[16] = target: T10, ETV2 (Homo sapiens, UniProt O00321 1-342); settings: protein: recombinant; tags: N-terminal GST; dsDNA, one strand shown
T10 sequence: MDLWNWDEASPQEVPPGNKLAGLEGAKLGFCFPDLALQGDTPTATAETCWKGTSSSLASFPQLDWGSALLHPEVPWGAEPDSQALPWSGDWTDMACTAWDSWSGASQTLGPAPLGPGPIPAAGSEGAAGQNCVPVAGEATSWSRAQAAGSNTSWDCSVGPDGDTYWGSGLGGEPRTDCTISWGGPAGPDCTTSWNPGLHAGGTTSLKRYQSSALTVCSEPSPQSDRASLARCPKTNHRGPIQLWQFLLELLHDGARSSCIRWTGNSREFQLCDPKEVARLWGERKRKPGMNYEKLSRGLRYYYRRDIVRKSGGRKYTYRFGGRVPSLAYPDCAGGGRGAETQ
Procedure, shortened: as §1

[17] = target: T11, ELF3 (Homo sapiens, UniProt P78545 1-371); settings: protein: recombinant; tags: N-terminal GST; dsDNA, one strand shown
T11 sequence: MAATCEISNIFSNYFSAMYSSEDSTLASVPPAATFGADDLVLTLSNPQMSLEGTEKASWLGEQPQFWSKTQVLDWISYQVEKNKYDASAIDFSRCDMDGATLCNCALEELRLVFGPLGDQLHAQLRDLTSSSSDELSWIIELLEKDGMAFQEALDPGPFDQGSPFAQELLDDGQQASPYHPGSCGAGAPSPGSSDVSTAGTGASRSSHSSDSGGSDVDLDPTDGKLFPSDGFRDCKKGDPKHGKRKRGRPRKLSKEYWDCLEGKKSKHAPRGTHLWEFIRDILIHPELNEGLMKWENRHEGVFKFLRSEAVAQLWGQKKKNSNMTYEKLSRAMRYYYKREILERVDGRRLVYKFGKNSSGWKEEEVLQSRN
Procedure, shortened: as §1

[18] = target: CRX (Homo sapiens, UniProt O43186 1-299); settings: protein: recombinant; tags: N-terminal GST; dsDNA, one strand shown
Procedure, shortened: as §1

[19] = target: ETV1 (Homo sapiens, UniProt P50549 1-477); settings: protein: recombinant; tags: N-terminal GST; dsDNA, one strand shown
Procedure, shortened: as §1

ELF4, sequence (Q99607 whole entry): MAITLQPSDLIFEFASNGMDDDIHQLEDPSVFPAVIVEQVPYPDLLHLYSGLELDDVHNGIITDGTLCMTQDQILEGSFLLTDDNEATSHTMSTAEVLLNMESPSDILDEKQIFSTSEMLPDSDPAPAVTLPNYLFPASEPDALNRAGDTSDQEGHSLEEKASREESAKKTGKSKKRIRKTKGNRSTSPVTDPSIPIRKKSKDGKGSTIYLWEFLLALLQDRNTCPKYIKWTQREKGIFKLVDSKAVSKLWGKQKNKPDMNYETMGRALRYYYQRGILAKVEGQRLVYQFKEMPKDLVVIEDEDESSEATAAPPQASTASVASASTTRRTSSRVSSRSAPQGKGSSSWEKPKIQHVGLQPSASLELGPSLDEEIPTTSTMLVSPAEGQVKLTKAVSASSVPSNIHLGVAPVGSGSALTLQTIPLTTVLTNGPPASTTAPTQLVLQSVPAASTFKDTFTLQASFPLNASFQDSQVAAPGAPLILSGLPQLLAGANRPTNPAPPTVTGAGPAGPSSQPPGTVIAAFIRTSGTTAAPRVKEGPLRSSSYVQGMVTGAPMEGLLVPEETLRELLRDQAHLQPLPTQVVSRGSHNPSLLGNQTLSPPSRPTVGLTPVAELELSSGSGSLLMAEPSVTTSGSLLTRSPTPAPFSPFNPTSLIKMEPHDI
ETV5, sequence (P41161 whole entry): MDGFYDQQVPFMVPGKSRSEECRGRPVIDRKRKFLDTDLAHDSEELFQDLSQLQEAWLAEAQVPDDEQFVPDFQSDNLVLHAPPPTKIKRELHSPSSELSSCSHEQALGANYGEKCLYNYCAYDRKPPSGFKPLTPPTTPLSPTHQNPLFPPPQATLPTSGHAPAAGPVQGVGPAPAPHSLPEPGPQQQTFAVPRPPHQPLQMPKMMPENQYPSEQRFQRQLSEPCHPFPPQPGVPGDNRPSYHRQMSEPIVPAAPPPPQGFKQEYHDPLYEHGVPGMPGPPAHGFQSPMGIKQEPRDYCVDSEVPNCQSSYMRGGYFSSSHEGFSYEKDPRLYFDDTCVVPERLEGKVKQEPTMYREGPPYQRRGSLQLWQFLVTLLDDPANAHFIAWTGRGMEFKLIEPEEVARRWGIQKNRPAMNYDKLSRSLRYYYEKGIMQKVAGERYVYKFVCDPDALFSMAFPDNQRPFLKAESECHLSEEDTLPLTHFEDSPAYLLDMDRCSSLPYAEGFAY
SPIB, sequence (Q01892 whole entry): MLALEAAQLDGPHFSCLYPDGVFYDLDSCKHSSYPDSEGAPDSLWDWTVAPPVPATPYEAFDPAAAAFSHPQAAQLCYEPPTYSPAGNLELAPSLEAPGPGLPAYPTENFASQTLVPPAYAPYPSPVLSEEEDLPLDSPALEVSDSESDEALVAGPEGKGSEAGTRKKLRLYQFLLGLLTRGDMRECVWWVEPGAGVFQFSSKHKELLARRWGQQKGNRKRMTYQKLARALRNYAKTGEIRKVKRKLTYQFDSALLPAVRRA
CRX, sequence (O43186 whole entry): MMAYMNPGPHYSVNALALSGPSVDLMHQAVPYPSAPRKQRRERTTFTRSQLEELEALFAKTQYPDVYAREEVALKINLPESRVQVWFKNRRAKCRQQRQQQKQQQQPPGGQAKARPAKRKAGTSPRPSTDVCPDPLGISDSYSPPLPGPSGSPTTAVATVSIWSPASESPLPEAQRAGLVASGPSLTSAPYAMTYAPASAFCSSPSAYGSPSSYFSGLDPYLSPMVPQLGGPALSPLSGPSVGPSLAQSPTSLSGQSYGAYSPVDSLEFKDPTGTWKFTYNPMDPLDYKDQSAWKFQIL
HSF1, sequence (Q00613 whole entry): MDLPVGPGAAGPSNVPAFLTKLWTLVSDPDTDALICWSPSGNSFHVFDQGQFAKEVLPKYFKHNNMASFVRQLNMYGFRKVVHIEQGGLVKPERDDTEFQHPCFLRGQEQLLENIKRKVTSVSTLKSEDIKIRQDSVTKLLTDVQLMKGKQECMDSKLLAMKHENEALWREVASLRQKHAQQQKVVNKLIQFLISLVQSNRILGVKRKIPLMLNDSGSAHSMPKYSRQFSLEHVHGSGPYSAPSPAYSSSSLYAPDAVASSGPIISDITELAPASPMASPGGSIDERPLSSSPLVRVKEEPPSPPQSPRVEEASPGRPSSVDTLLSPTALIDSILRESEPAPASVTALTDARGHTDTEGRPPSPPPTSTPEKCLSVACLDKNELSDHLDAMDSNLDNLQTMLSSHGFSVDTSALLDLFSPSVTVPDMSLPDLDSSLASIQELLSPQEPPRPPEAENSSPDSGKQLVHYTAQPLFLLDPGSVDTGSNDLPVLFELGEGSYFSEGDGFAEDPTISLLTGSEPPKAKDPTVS
ELF1, sequence (P32519 whole entry): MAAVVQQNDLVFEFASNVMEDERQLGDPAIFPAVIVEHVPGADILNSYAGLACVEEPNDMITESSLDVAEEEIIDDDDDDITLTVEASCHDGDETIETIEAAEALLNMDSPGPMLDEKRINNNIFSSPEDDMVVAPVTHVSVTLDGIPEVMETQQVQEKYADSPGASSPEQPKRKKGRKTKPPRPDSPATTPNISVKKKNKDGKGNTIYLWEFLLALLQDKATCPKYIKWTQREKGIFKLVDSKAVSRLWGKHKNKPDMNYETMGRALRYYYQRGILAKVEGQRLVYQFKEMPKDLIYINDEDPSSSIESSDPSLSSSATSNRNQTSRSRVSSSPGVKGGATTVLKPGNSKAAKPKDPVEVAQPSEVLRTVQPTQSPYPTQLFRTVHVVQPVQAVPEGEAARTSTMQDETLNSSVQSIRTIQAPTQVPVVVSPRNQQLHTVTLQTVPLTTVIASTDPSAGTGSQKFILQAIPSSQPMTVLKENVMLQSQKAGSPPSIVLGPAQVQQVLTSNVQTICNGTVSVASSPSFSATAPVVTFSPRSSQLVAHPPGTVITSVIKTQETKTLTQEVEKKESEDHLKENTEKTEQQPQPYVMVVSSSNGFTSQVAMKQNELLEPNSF
ETV1, sequence (P50549 whole entry): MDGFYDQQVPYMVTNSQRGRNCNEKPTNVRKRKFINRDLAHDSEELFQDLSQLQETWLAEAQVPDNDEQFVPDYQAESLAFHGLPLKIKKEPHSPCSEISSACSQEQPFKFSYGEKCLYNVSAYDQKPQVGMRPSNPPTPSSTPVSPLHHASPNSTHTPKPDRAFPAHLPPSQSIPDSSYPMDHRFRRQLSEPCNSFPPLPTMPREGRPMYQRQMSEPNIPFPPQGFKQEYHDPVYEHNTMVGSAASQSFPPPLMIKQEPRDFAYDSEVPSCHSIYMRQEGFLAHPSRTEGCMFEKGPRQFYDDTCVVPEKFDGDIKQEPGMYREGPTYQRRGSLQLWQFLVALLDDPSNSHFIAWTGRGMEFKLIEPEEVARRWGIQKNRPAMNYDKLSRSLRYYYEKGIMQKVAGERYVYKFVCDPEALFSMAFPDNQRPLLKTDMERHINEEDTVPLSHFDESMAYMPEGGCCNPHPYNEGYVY

## TACGAT
[1]
  binding signal: 1.14 fold enrichment (6-mer frequency, TF over GST control)
[2]
  binding signal: 1.09 fold enrichment (6-mer frequency, TF over GST control)
[3]
  binding signal: 1.17 fold enrichment (6-mer frequency, TF over GST control)
[4]
  binding signal: 1.11 fold enrichment (6-mer frequency, TF over GST control)
[5]
  binding signal: 1.11 fold enrichment (6-mer frequency, TF over GST control)
[6]
  binding signal: 1.03 fold enrichment (6-mer frequency, TF over GST control)
[7]
  binding signal: 1.09 fold enrichment (6-mer frequency, TF over GST control)
[8]
  binding signal: 1.14 fold enrichment (6-mer frequency, TF over GST control)
[9]
  binding signal: 1.09 fold enrichment (6-mer frequency, TF over GST control)
[10]
  binding signal: 1.13 fold enrichment (6-mer frequency, TF over GST control)
[11]
  binding signal: 1.12 fold enrichment (6-mer frequency, TF over GST control)
[12]
  binding signal: 1.13 fold enrichment (6-mer frequency, TF over GST control)
[13]
  binding signal: 1.05 fold enrichment (6-mer frequency, TF over GST control)
[14]
  binding signal: 1.11 fold enrichment (6-mer frequency, TF over GST control)
[15]
  binding signal: 1.14 fold enrichment (6-mer frequency, TF over GST control)
[16]
  binding signal: 1.12 fold enrichment (6-mer frequency, TF over GST control)
[17]
  binding signal: 1.11 fold enrichment (6-mer frequency, TF over GST control)
[18]
  binding signal: 1.37 fold enrichment (6-mer frequency, TF over GST control)
[19]
  binding signal: 1.07 fold enrichment (6-mer frequency, TF over GST control)
